# Experimental data from PubChem BioAssay (NCI).
# About 83,000 compounds went through this panel and 20% of them were active in at least one assay; those are over-represented in the sample as a whole.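 The endpoint reported here, percent growth, reads 100 for growth as untreated, 0 for no net growth and -100 for all cells dead.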 A number with no mark means an inactive call. Active and inactive are the calls of the source. Rule for the calls: active = growth percent below 10; inactive = the rest.
# System: HL-60(TB) leukemia
# Test: NCI-60 one-dose screen, 48 h (100 = growth as untreated, 0 = no growth, -100 = all killed)
# Details: 10 µM unless noted
row,Structure (SMILES),growth
1,COc1cccc(COc2ccc(/C=C3\Oc4cc(O)ccc4C3=O)cc2)c1,79.5%
2,Cc1ccc(C(=O)Nc2cc(-c3ccccc3)cc(C(F)(F)F)c2)cc1C#Cc1cnc2cccnn12,38.1%
3,O=C1/C(=C/C2=Cc3ccccc3OC2)SC(=S)N1c1ccccc1F,87.9%
4,O=C(c1ccc(O)cc1)C1[C@H](c2ccccc2Br)[C@@H](c2ccccc2)NC12C(=O)Nc1ccc(Cl)cc12 (stereo not given in full),-17.3% (active)
5,COc1cc(C2CC(c3ccc(Cl)cc3)=Nc3c(N)nc(N)nc3N2)ccc1Oc1nc(Nc2ccc(F)cc2)nc(N(C)C)n1 (stereo not given),16.3%
6,O=C1Nc2ccc(Cl)cc2/C1=C/c1cccc(OCc2ccccc2)c1,8.8% (active)
7,N#Cc1c(-c2cccc(Cl)c2Cl)cc(-c2ccc3ccccc3c2)[nH]c1=O,83.8%
8,COc1cc2c(c(OC)c1OC)C(=O)CC(c1cccc(NC(=O)c3cc(NC(=O)[C@H](CO)NC(=O)OC(C)(C)C)ccc3Cl)c1)O2 (stereo not given in full),36.6%
9,FC(F)(F)c1cc2c(Cl)ncnc2n1CCN1CCOCC1,7.02% (active)
10,C=C1CC[C@@H]2[C@]3(C)COC(c4cn[nH]c4-c4ccccc4)O[C@@H]3CC[C@@]2(C)[C@@H]1C/C=C1/C(=O)OCC1O (stereo not given in full),8.64% (active)
11,CCOC(=O)C1=C(N)N(c2ccccc2)C2=C(C(=O)CC(C)(C)C2)C1c1ccc(Cl)cc1 (stereo not given),6.03% (active)
12,COc1ccc(Nc2ncnc3sc4c(c23)CCN(Cc2ccccc2)C4)cc1,68.2%
13,CN1C(=O)N(C)C2SC(N/N=C/c3ccc(F)cc3)=NC21 (stereo not given),-4.65% (active)
14,Cc1[nH]nc2ccc3nc(-c4cn[nH]c4C(F)(F)F)c4c(c3c12)CCCC4,-0.0725% (active)
15,CCOC(=O)CNC(=O)CN(Cc1ccccc1)C(=O)[C@@]1(C)CCC[C@]2(C)[C@H]3CC4C(C(C)C)=C[C@]3(CC[C@H]21)[C@@H]1C(=O)CCC(=O)[C@H]41,2.73% (active)
16,O=C(CSc1nc2ccccc2c(=O)[nH]1)Nc1ccccc1C(=O)O,103%
17,COc1ccc(-c2cc(-c3ccccc3)c(C#N)c(=O)[nH]2)cc1S(N)(=O)=O,142%
18,O=C(CSc1nc2sc3c(c2c(=O)n1-c1ccc(Cl)cc1)CCCC3)NNC(=O)c1ccc(F)cc1,109%
19,Cc1nn(-c2ccccc2)c2nc(C)n(C(=O)N/N=C/c3cccc([N+](=O)[O-])c3)c(=O)c12,74%
20,O=C1NC(=S)S/C1=C\c1cn(-c2ccccc2)nc1-c1ccc([N+](=O)[O-])cc1,9.92% (active)

row,Structure (SMILES),growth
1,CCOC(=O)c1sc(N/N=C(\C)c2ccc3c(c2)Nc2ccccc2S3)nc1C,22.1%
2,CC1=C(c2cc(-c3ccc(Cl)cc3)c(C#N)c(N)n2)C(c2ccccc2)NC(=S)N1 (stereo not given),5.3% (active)
3,CC1(c2cc3cc(Cl)ccc3oc2=O)NC(=O)c2c(/C=C/C(=O)OC3CC4CCC3(C)C4(C)C)cccc2N1 (stereo not given),29%
4,N/C(=N\c1nc2ccccc2s1)NC(=O)Nc1ccccc1[N+](=O)[O-],-11.1% (active)
5,COc1ccc(NC(=O)NN2C(=O)c3ccccc3N(C)C2c2ccc(OC)cc2)cc1 (stereo not given),101%
6,COc1ccccc1Nc1nnc(-c2c[nH]c3ccccc23)o1,2.38% (active)
7,NS(=O)(=O)c1cccc(Nc2nc(SCC(=O)c3ccc(F)cc3)nc3ccccc23)c1,6.93% (active)
8,CS(=O)(=O)Nc1cc(-c2ccc3ncnc(Nc4ccc(OCc5cccnc5)c(Cl)c4)c3c2)cnc1Cl,-59.5% (active)
9,COc1cc(-c2nc3ccc(C)cc3[nH]2)ccc1OCc1nnc(-c2ccccc2Br)o1,69.5%
10,COc1ccc([C@H]2C(C(=O)c3ccc(Cl)cc3)C3(N[C@@H]2c2ccccc2)C(=O)Nc2ccc(Br)cc23)cc1 (stereo not given in full),15.3%
11,O=C(/C=C1\C(=O)N(Cc2ccccc2)c2ccccc21)c1cc2ccccc2oc1=O,93%
12,Cc1nc(N)ncc1-c1ccc2ncnc(N3CCc4cc(F)c(Cl)cc43)c2c1,46.6%
13,O=C(NO)c1ccc(-c2nc3ccc4[nH]ncc4c3c3c2CCCC3)cc1,-18.7% (active)
14,Cn1cc(-c2cc(N)n3nc(-c4c[nH]c5ccccc45)cc3n2)c2cccnc21,-70.9% (active)
15,COc1cc(/C=C/C(=O)c2ccc(S(=O)(=O)NCCNc3nc(Nc4ccc(F)cc4)nc(N(C)C)n3)cc2)cc(OC)c1OC,-4.97% (active)
16,CS(=O)(=O)c1ccc(-n2nc(C(=O)NCc3ccccc3)cc2-c2ccc(Cl)cc2)cc1,83%
17,COc1ccc(-c2ccnc(SCc3cc4cc(Cl)ccc4[nH]c3=O)n2)cc1,120%
18,CNS(=O)(=O)N1CCc2c(Br)c3c(c(OC)c2C1CCc1ccccc1)OCO3 (stereo not given),-36.1% (active)
19,O=C(Nc1ccc(OCc2ccc(F)cc2)cc1)Nc1ccc(Cl)c(C(F)(F)F)c1,-3.24% (active)
20,CC(=O)/C=C/c1cccc2c1C(=O)NC(C)(c1cc3cc(Br)ccc3oc1=O)N2 (stereo not given),-29.3% (active)
